Only a selection was taken, and hits are over-represented in it overall.
Tgondii IFNg: blocks Toxoplasma gondii growth in the presence of IFN-gamma; 3.8% of 69,000 active; AID 1259416; activity change, negative = inhibition, % (no concentration beside the values); Toxoplasma gondii growth in IFN-gamma-treated host cells; stronger effect = lower value; in the data active = activity change below about -70%, passing the limit was not always enough;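 also: host cells are HeLa cells infected with Toxoplasma gondii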
Active calls of the source: *; i = inactive; ! = not confirmed by another sample.

SMILES	Tgondii IFNg
Cc1[nH]c(-c2ccccc2)nc1C(=O)N1CCC(O)(CO)CC1	5.4
COc1ccc(NC(=O)Nc2ccc(-c3nc(-c4ccccc4)co3)cc2)cc1	-23.4
Cc1ccc(NC(=O)CSc2nnnn2C)cc1	34.8
C[C@H]1CN([C@@H](C)CO)S(=O)(=O)c2ccc(C#CC3(O)CCCC3)cc2O[C@H]1CN(C)C(=O)Nc1cccc(F)c1	-62.4
CC[C@@H](C(=O)[C@@H](C)[C@@H](O)[C@H](C)[C@@H]1O[C@@H]([C@@H](CC)C(=O)O)CC[C@@H]1C)[C@H]1OC2(C=C[C@@H](O)[C@]3(CC[C@@](C)(C4CC[C@](O)(CC)[C@H](C)O4)O3)O2)[C@H](C)C[C@@H]1C (stereo partly drawn)	-83.8*
Cc1nc(-c2ccccc2)sc1CCNS(=O)(=O)c1ccc(F)c(C(F)(F)F)c1	59.9
CCn1nc(C)c(C(=O)N2CCC(c3nc(C)c(C)c(N4CCOCC4)n3)CC2)c1C	-6.2
Cc1cccc(C(=O)Nc2nc(-c3ccccc3)c(-c3ccccc3)s2)c1	-71.9*
CC[C@@]1(O)C(=O)OCc2c1cc1n(c2=O)Cc2c-1nc1cc(F)c(C)c3c1c2[C@@H](N)CC3	-86.2*
CCOc1ccc(-c2nc3c(s2)CN(C(=O)Nc2ccc(C)cc2C)CC3)cc1	98.1
Cc1ccoc1C(=O)N1CCC2C(C[C@@H](CN3CCCC3)N2C)C1 (stereo partly drawn)	-9.8
CCCN(CCC)S(=O)(=O)c1ccc(C(=O)Nc2ccc(F)cc2)cc1	-87.8*
CCc1ccccc1-c1ccc2cc[nH]c(=O)c2c1	1.6
COc1ccccc1-c1nnc(CC(=O)O)o1	-24.2
O=C(Cn1ccc(-c2ccccc2F)n1)Nc1ccn(Cc2ccccc2)n1	-4.3
Cc1oc(-c2ccccc2)nc1CNS(=O)(=O)c1ccc(C(C)C)cc1	-61.7
Cc1nc(CN2CCOCC3(CN(CCO)CCO3)C2)cs1 (stereo not drawn)	0.7
C[C@@H]1COCn2nncc2CC[C@H](Cc2ccc(-c3ccccc3)cc2)C(=O)N1	-39.0
O=c1oc2cc(O)ccc2cc1-c1csc(-c2ccc(Br)cc2)n1	1.0
Cc1cccc(CN2CCC(CNc3nc(-c4ccc(Cl)cc4)nc4ccccc34)CC2)c1	-59.5
Cc1ccsc1S(=O)(=O)N1CC[C@@](C)(O)[C@@H](CC(C)C)C1	-12.9
COc1ccc(C2(NC(=O)c3cnc(N4CCOCC4)nc3)CCCC2)cc1	-79.7*
Cc1cc(NC(=O)CCCn2c(C)nc3ccccc32)c2ncccc2c1	-62.8
CCc1onc(C)c1C1CCCN1C(=O)Cn1nc(C(F)(F)F)c2c1CCCC2 (stereo not drawn)	0.0
Cc1cccc(-c2nc(Cn3nnc(C(=O)NCc4ccc(C(F)(F)F)cc4)c3C)c(C)o2)c1	7.7
SMILES	Tgondii IFNg
CC(=O)OC1C(=O)C2(C)C(O)CC3OCC3(OC(C)=O)C2C(OC(=O)c2ccccc2)C2(O)CC(OC(=O)C(O)C(NC(=O)c3ccccc3)c3ccccc3)C(C)=C1C2(C)C (stereo not drawn)	-87.5*
CS(=O)(=O)CC(=O)NC1CCCCC1	40.3
COc1ccc2[nH]nc(C(=O)N3C[C@H]4CC=C(C)C[C@H]4C3)c2c1	-41.5
COc1cccc(NC(=O)Nc2ccc3c(c2)C(=O)N(C)C[C@@H](OC)[C@H](C)CN[C@H](C)CO3)c1	20.2
CC(=O)c1cc(C(=O)N2CC(CN3CCOCC3)c3ccccc32)cs1 (stereo not drawn)	42.3
CCOC(=O)C(C)NC(=O)c1cc(-c2cccnc2)n[nH]1 (stereo not drawn)	12.0
CC(C)(C)c1cc2nc(C(F)(F)F)cc(N3CCN(C(=O)c4ccccc4)CC3)n2n1	-85.8*
COc1ccc(Oc2ccc(NC(=O)Nc3ccc(SC(F)(F)F)cc3)cn2)cc1	-87.6*
O=C(Nc1ccncc1)Nc1ccc(-c2nc(N3CCOCC3)nc(N3C4CCC3COC4)n2)cc1	-74.0*
COc1cccc(CNC(=O)c2ccc(-c3nc(CN4CCc5ccccc54)c(C)o3)cc2)c1	85.3
Cc1ccc(Nc2nc(C(=O)Nc3cc(Cl)ccc3C)nc3ccccc23)cc1	28.6
COc1ccc(C(NC(=O)Cn2ccc3ccc(F)cc32)c2ccncc2)cc1 (stereo not drawn)	-29.3
COc1ccc(CCN2C[C@@H]3CCN(C(=O)c4cnc(C)cn4)CC[C@H]3S2(=O)=O)cc1	7.8
COc1ccc(-c2nc3c(s2)CN(S(=O)(=O)Cc2ccccc2)CC3)cc1OC	-35.0
CC(C)(C)C(=O)CSc1nc2[nH]c(=O)[nH]c(=O)c2s1	9.7
Cc1nc(-c2ccc(F)cc2)sc1CCNC(=O)c1ccccc1Br	-13.7
CS(=O)(=O)CCNCc1ccc(-c2ccc3ncnc(Nc4ccc(OCc5cccc(F)c5)c(Cl)c4)c3c2)o1	-81.3*
Cc1ccc(CSc2nnc3c(n2)[nH]c2ccc(Br)cc23)cc1	-79.5*
O=C1CCCC[C@]2(CN(C(=O)c3ccnc(N4CCOCC4)c3)C[C@H]2c2ccccn2)N1	11.2
CC(C)CN1CCN(C(=O)NCc2ccc(Cl)cc2)C(C)C1=O (stereo not drawn)	1.1
O=c1n(CCn2cncn2)nc(C2CCNCC2)n1-c1ccccc1	114.9
COC(=O)Nc1nc2ccc(C(=O)c3ccc(F)cc3)cc2[nH]1	-68.1
Cc1ccc2nc(CCc3ccc(NC(=O)CCC4CCCO4)cc3)[nH]c2c1 (stereo not drawn)	98.2
COc1ccc(Cl)cc1C(=O)NCCc1ccc(C(=O)O)cc1	13.7
CO[C@@H]1CCN(C(=O)c2cnc(C)cn2)[C@H]1Cc1ccccc1	73.8
SMILES	Tgondii IFNg
COc1ccc(S(=O)(=O)Nc2ccc3c(c2)C(=O)N([C@H](C)CO)C[C@H](C)[C@@H](CN(C)Cc2ccc(C(F)(F)F)cc2)OCCCC[C@H](C)O3)cc1	6.1
COc1ccc(S(=O)(=O)Nc2ccc3c(c2)C(=O)N([C@@H](C)CO)C[C@@H](C)[C@H](CN(C)Cc2ccc(C(F)(F)F)cc2)OCCCC[C@H](C)O3)cc1	-90.3*
CC(C(=O)NCC(C)(C)N1CCOCC1)N(c1ccccc1)S(C)(=O)=O (stereo not drawn)	0.6
CC(=O)OCC(=O)C1(O)CCC2C3CC=C4CC(O)CCC4(C)C3CCC21C (stereo not drawn)	-11.1
CO[C@H]1CN(C)C(=O)c2cc(NC(=O)c3cnccn3)ccc2OC[C@@H](C)NC[C@H]1C	110.3
Cc1nc(CCNC(=O)C2CCN(C(=O)c3ccc(F)cc3)CC2)cs1	-11.9
CC(C)(C)CC(Nc1nc(-c2cccnc2)nc2c1CNC2)c1cccnc1 (stereo not drawn)	-17.7
Cc1c(C)c2c(c(C)c1O)CCC(C)(C(=O)N1CCn3cncc3C1)O2 (stereo not drawn)	-4.5
Cn1cccc1C(=O)NCc1cn2c(n1)CN(S(C)(=O)=O)CC2	-69.5
O=C1NN=C(c2cccs2)CC1c1ccccc1 (stereo not drawn)	-4.5
c1cnc(NC2CCN(c3ncnc4c3CCNC4)CC2)nc1	-35.0
CNC(=O)N1C[C@H]2C[C@@H]3[C@@](C1)(CN(C)S3(=O)=O)O2	-44.7
CSc1ncc(C(=O)Nc2cccc(C(=O)N3CCCCC3)c2)cn1	12.6
O=C1C[C@H]2CC[C@@H](CN1)N2c1cncc(C(=O)N2CCOCC2)n1	-5.3
COCC(=O)Nc1cccc(-c2ccccc2C(C)=O)c1	-2.7
COc1ccc(/C=C2\CC/C(=C\c3ccc(OC)c(OC)c3)C2=O)cc1OC	7.4
Cc1[nH][nH]c(=O)c1C1(C(C#N)C#N)C2CC3CC(C2)CC1C3 (stereo not drawn)	-50.3
COCC1CN(C(=O)c2cccn2C)Cc2c1cnn2CC1CC1 (stereo not drawn)	22.5
CO[C@@H]1CN(C)C(=O)c2cc(NC(=O)Nc3c(C)noc3C)ccc2OC[C@H](C)NC[C@H]1C	206.6
CN(Cc1cccc2ncccc12)C(=O)c1cccc(C2CCNC2)c1 (stereo not drawn)	4.3
COc1ccc(NC2CCCN(c3cnc4ccccc4n3)C2)cc1 (stereo not drawn)	i
CC(C)c1nc(N2CCCC3(CC2)CNC(=O)O3)no1 (stereo not drawn)	-6.8
COc1ccc(C)cc1NC(=O)N1CCCC2(C1)Nc1cccnc1NC2=NC1CCCC1 (stereo not drawn)	31.4
O=C(O)COCCN1CCN([C@H](c2ccccc2)c2ccc(Cl)cc2)CC1	22.8
O=S(=O)(c1cccc(Cl)c1)N1CCC2(CC1)Nc1ccccc1-n1cccc12	44.6
C=CC1CN2CCC1CC2[C@@H](O)c1ccnc2ccc(OC)cc12 (stereo partly drawn)	-60.0
CCc1cn[nH]c1C1CCN(C(=O)CNS(=O)(=O)c2cccs2)CC1	0.8
CCc1nc2ccc(NC(=O)C3(C)CC(=O)N=C4C=C(C)C=CN43)cc2[nH]1 (stereo not drawn)	4.8
O=C(NCCc1csc(-c2ccc(F)cc2)n1)C(=O)Nc1ccccc1	-43.4

Bioassay records as filed in PubChem BioAssay.
